About 7,900 targets were measured; listed, in parts, are those with a hit and a random draw of the rest. About 0.6% of all pairs of compound and target were hits. Values without a mark were called inactive.

UniProt Q8TC07, sequence (Q8TC07 whole entry, looked up): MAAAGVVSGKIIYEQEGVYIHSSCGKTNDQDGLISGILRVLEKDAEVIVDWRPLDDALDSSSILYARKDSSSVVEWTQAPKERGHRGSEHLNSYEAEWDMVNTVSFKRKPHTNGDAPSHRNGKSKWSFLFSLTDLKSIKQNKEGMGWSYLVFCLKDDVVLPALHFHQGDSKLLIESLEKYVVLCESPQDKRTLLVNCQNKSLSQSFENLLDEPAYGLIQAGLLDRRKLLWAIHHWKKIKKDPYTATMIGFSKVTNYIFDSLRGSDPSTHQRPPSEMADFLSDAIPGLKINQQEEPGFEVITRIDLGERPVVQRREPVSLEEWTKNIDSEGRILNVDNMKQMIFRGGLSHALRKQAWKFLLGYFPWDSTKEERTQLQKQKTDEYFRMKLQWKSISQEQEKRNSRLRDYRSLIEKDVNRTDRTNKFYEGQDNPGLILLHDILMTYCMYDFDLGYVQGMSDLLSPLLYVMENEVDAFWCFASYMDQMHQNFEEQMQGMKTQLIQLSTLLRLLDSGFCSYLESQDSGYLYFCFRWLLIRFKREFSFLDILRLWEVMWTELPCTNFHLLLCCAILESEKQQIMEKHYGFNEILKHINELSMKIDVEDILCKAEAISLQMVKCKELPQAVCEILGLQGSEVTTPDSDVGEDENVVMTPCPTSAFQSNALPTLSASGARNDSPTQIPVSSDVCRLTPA
UniProt Q16629, sequence (Q16629 whole entry, looked up): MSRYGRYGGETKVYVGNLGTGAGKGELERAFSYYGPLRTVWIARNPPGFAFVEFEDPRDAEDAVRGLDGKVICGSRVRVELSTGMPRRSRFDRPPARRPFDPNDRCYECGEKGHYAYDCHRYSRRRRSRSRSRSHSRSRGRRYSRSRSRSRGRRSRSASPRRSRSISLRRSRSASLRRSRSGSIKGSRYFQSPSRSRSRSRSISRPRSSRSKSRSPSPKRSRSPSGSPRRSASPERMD
UniProt Q8WXA9, sequence (Q8WXA9 whole entry, looked up): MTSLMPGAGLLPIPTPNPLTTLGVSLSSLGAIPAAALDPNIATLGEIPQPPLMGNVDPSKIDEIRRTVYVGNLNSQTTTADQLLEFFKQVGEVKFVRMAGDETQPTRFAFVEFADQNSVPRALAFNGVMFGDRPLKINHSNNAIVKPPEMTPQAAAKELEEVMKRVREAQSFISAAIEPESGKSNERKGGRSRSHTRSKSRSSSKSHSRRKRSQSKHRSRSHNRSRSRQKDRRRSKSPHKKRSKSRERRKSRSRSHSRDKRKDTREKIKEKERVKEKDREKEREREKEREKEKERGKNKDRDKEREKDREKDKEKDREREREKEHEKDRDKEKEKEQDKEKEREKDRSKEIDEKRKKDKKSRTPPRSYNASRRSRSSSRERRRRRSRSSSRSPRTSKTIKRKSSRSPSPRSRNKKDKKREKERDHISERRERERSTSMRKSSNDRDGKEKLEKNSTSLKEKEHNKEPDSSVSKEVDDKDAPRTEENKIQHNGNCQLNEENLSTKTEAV
UniProt Q92581, sequence (Q92581 whole entry, looked up): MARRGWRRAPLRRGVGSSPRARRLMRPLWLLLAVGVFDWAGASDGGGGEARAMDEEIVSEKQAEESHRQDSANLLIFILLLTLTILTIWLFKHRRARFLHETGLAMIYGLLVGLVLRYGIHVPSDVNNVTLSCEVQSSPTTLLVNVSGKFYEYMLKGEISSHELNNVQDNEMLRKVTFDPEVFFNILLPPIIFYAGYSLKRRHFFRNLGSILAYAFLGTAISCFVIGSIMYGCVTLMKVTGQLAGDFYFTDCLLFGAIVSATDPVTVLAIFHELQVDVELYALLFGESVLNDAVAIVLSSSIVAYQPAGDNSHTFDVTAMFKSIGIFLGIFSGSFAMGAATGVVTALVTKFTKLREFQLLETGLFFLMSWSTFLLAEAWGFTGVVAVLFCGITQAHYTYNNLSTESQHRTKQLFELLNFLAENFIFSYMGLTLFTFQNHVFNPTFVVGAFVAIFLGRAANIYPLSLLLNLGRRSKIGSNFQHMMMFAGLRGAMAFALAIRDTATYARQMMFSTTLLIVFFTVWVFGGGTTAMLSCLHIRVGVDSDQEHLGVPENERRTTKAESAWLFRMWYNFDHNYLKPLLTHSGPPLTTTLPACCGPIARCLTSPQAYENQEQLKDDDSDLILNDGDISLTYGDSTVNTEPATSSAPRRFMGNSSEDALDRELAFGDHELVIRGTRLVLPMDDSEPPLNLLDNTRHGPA
UniProt Q8NEW0, sequence (Q8NEW0 whole entry, looked up): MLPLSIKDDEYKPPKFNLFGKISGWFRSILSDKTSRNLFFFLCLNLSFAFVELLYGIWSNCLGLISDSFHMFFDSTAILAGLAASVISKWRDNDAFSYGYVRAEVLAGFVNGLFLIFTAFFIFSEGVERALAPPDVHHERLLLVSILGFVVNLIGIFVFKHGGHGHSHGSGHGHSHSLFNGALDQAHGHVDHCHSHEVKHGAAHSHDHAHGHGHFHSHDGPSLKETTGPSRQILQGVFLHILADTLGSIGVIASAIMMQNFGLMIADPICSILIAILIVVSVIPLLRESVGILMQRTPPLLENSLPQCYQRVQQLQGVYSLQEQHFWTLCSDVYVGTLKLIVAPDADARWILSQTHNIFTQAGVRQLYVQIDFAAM
UniProt Q96CQ1, sequence (Q96CQ1 whole entry, looked up): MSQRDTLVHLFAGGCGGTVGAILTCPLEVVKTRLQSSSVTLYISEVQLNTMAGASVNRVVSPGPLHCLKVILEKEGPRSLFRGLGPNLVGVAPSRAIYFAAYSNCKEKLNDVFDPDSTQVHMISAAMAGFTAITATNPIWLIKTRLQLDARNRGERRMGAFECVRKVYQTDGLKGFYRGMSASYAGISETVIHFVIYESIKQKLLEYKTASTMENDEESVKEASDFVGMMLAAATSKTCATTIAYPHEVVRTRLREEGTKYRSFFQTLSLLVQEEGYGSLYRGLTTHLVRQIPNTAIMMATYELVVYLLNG
UniProt Q15208, sequence (Q15208 whole entry, looked up): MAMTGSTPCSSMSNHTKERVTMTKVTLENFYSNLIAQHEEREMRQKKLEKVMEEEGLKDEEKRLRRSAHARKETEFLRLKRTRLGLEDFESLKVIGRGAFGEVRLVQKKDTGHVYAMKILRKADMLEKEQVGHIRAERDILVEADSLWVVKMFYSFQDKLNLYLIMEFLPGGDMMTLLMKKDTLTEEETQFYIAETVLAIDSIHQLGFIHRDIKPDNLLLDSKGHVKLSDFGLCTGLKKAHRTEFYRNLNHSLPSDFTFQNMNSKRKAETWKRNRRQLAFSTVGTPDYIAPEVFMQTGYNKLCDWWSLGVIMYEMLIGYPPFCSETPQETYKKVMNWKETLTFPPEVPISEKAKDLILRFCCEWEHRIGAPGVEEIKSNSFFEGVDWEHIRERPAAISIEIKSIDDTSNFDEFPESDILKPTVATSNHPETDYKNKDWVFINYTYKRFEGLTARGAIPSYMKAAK
UniProt Q86UE8, sequence (Q86UE8 whole entry, looked up): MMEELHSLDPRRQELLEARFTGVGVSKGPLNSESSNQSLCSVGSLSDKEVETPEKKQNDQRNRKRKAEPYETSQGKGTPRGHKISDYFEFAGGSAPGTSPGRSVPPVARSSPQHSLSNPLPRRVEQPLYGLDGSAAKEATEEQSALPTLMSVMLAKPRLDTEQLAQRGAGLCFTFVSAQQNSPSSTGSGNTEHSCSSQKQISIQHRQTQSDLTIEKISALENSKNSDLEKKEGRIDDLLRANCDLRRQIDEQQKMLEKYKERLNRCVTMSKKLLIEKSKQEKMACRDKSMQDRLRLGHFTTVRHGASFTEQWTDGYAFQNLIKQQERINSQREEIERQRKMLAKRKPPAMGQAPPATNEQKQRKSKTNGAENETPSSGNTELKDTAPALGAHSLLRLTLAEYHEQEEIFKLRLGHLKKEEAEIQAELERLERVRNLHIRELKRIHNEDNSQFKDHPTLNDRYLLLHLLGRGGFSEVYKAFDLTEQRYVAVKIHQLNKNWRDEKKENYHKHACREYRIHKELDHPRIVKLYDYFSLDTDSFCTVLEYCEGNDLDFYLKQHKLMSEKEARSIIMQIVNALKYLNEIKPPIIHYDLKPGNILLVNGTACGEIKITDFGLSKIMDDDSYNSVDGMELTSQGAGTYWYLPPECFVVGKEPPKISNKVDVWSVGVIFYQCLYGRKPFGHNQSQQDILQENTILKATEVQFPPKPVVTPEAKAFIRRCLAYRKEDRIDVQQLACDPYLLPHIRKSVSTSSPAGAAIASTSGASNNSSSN
UniProt Q02447, sequence (Q02447 whole entry, looked up): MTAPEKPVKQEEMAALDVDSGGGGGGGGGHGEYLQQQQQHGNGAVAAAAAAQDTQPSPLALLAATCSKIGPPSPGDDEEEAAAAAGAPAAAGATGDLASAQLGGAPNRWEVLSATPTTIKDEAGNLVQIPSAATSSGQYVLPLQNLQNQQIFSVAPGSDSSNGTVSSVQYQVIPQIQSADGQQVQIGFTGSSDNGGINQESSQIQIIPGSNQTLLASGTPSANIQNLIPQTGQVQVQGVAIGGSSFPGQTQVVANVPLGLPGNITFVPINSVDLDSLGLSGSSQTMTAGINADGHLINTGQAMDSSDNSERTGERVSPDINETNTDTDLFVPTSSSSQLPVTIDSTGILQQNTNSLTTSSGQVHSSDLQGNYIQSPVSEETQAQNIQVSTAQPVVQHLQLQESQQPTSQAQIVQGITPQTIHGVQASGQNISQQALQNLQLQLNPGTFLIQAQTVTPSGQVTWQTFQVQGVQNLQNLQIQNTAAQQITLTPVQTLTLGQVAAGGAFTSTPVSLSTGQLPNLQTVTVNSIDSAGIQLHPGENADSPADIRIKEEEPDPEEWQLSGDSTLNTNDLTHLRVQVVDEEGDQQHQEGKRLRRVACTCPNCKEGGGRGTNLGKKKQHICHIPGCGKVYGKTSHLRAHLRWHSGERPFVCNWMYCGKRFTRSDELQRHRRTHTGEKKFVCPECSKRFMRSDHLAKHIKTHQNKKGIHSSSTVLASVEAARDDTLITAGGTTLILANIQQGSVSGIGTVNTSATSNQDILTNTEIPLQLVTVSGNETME
UniProt Q8WVK2, sequence (Q8WVK2 whole entry, looked up): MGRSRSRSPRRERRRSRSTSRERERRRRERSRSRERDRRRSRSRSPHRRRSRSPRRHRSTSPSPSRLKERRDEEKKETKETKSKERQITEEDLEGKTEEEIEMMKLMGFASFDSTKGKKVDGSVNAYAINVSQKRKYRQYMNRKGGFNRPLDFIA

Compound in one experiment: C[C@H](C1=CC=C(C=C1)C(=O)NC2=C3C=CNC3=NC=C2)N
The experiment in a line: log2 fold change, soluble protein after heating vs DMSO (PISA); higher = thermal stabilisation; K562 cells, 10 uM, 30 min; active = over 0.2 and 3.5 SD of the protein, either way, in both replicates (recomputed). The procedure, abridged:
(§1)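 Quantification of soluble protein used TMTpro 16plex LC-MS/MS, with channel sums equalised. Samples were the supernatant after 21,000xg for 90 min of pooled aliquots from K562 cells (2×10^6 cells/mL) treated with 10 μM compound for 30 min, heated for 3 min over 48°C-58°C, and extracted in PBS with 0.5% NP-40 at 4°C. Values, from duplicates, describe thermal stability against control samples on a log2 fold-change scale.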
As to SNRNP27 (UniProt Q8WVK2), the log2 fold change is 0.072.

In the case of SRP68 (UniProt Q9UHB9), the log2 fold change was 0.15.

Regarding SP3 (UniProt Q02447), the log2 fold change was 0.123.

For the target TLK2 isoform 2 (UniProt Q86UE8), the log2 fold change is -0.095.

As for STAT6 (UniProt P42226), the log2 fold change was -0.011.

For the target SLC38A9 (UniProt Q8NBW4), the log2 fold change is 0.003.

For the target STAM2 (UniProt O75886), the log2 fold change is -0.049.

Regarding SLC30A7 (UniProt Q8NEW0), the log2 fold change was -0.048.

On to STARD7 (UniProt Q9NQZ5), for which the log2 fold change is -0.114.

For SUMO1 (UniProt P63165), the log2 fold change is 0.176.

As to STAT5A (UniProt P42229), the log2 fold change was -0.036.

Take SRPRA (UniProt P08240): the log2 fold change was 0.01.

With TBC1D15 isoform 3 (UniProt Q8TC07), the log2 fold change was 0.036.

Take TFRC (UniProt P02786): the log2 fold change is -0.018.

For SRSF7 (UniProt Q16629), the log2 fold change is 0.045.

On to TAMM41 isoform 3 (UniProt Q96BW9), for which the log2 fold change was -0.016.

For STK38 (UniProt Q15208), the log2 fold change is -0.031.

For the target SLC6A6 (UniProt P31641), the log2 fold change is -0.021.

For the target TBC1D23 (UniProt Q9NUY8), the log2 fold change is 0.

In the case of SMAD9 (UniProt O15198), the log2 fold change is 0.037.

For the target SRSF3 (UniProt P84103), the log2 fold change was 0.128.

Regarding TBCD (UniProt Q9BTW9), the log2 fold change was -0.034.

On to TECR (UniProt Q9NZ01), for which the log2 fold change is 0.045.

As to STK39 (UniProt Q9UEW8), the log2 fold change is 0.061.

Turning to TAF9 (UniProt Q16594), the log2 fold change was 0.116.

In the case of SUPT16H (UniProt Q9Y5B9), the log2 fold change was -0.093.

In the case of SRFBP1 (UniProt Q8NEF9), the log2 fold change is 0.061.

SLC9A6 isoform 2 (UniProt Q92581): the log2 fold change is -0.005.

As for SNX11 (UniProt Q9Y5W9), the log2 fold change was 0.012.

With SREK1 isoform 2 (UniProt Q8WXA9), the log2 fold change is -0.345.

With SMAD2 (UniProt Q15796), the log2 fold change was 0.012.

With TBC1D5 isoform 2 (UniProt Q92609), the log2 fold change was 0.084.

As to SLC25A36 (UniProt Q96CQ1), the log2 fold change was -0.011.

For SLC7A6 (UniProt Q92536), the log2 fold change was -0.149.

Regarding SUGP1 (UniProt Q8IWZ8), the log2 fold change is -0.064.

On to TAOK1 (UniProt Q7L7X3), for which the log2 fold change was -0.08.

In the case of STXBP5 (UniProt Q5T5C0), the log2 fold change was 0.047.

With SURF1 (UniProt Q15526), the log2 fold change is -0.013.

Compound in a further experiment: C[C@H](Nc1ncnc2nc[nH]c12)c1cc2cccc(Cl)c2c(=O)n1-c1ccccc1 [duvelisib]
Described as above. The gist of the method: as §1
SNRNP27 (UniProt Q8WVK2): the log2 fold change is 0.041.

With SRP68 (UniProt Q9UHB9), the log2 fold change is -0.017.

For the target SP3 (UniProt Q02447), the log2 fold change was 0.031.

In the case of TLK2 isoform 2 (UniProt Q86UE8), the log2 fold change was -0.007.

For STAT6 (UniProt P42226), the log2 fold change was -0.132.

Consider SLC38A9 (UniProt Q8NBW4), for which the log2 fold change is 0.081.

Turning to STAM2 (UniProt O75886), the log2 fold change is -0.031.

As for SLC30A7 (UniProt Q8NEW0), the log2 fold change was 0.081.

As for STARD7 (UniProt Q9NQZ5), the log2 fold change is 0.034.

As to SUMO1 (UniProt P63165), the log2 fold change is -0.137.

For the target STAT5A (UniProt P42229), the log2 fold change was 0.019.

As for SRPRA (UniProt P08240), the log2 fold change was 0.036.

Take TBC1D15 isoform 3 (UniProt Q8TC07): the log2 fold change was -0.031.

Turning to TFRC (UniProt P02786), the log2 fold change is 0.047.

With SRSF7 (UniProt Q16629), the log2 fold change is -0.093.

As to TAMM41 isoform 3 (UniProt Q96BW9), the log2 fold change was 0.032.

STK38 (UniProt Q15208): the log2 fold change was 0.052.

Turning to SLC6A6 (UniProt P31641), the log2 fold change is 0.06.

Consider TBC1D23 (UniProt Q9NUY8), for which the log2 fold change was 0.002.

As to SMAD9 (UniProt O15198), the log2 fold change is 0.014.

As for SRSF3 (UniProt P84103), the log2 fold change was -0.081.

For TBCD (UniProt Q9BTW9), the log2 fold change was 0.058.

Take TECR (UniProt Q9NZ01): the log2 fold change was 0.05.

In the case of STK39 (UniProt Q9UEW8), the log2 fold change is 0.007.

Turning to TAF9 (UniProt Q16594), the log2 fold change was 0.009.

In the case of SUPT16H (UniProt Q9Y5B9), the log2 fold change is 0.084.

In the case of SRFBP1 (UniProt Q8NEF9), the log2 fold change is -0.039.

Turning to SLC9A6 isoform 2 (UniProt Q92581), the log2 fold change was 0.079.

Turning to SNX11 (UniProt Q9Y5W9), the log2 fold change was -0.486 (active).

In the case of SREK1 isoform 2 (UniProt Q8WXA9), the log2 fold change is 0.026.

As for SMAD2 (UniProt Q15796), the log2 fold change was 0.038.

In the case of TBC1D5 isoform 2 (UniProt Q92609), the log2 fold change was -0.072.

Turning to SLC25A36 (UniProt Q96CQ1), the log2 fold change is 0.195.

Turning to SLC7A6 (UniProt Q92536), the log2 fold change was 0.116.

SUGP1 (UniProt Q8IWZ8): the log2 fold change is -0.024.

In the case of TAOK1 (UniProt Q7L7X3), the log2 fold change was -0.012.

In the case of STXBP5 (UniProt Q5T5C0), the log2 fold change was 0.066.

Turning to SURF1 (UniProt Q15526), the log2 fold change was 0.

Values taken from the supplement of paper PMC10849652.
